Molecules are shown by their SMILES. Results filed as inconclusive are left out. Some structures have more than one record in an assay (separate samples or runs), and their calls can disagree. Activity calls are given as the source filed them. Rule for the calls, unless noted: active = hit-call score of the fitted dose curve at least 0.9, where 1 is the maximum; inactive = score below 0.9.

Estrogen receptor (Homo sapiens), sequence (P03372 whole entry, looked up): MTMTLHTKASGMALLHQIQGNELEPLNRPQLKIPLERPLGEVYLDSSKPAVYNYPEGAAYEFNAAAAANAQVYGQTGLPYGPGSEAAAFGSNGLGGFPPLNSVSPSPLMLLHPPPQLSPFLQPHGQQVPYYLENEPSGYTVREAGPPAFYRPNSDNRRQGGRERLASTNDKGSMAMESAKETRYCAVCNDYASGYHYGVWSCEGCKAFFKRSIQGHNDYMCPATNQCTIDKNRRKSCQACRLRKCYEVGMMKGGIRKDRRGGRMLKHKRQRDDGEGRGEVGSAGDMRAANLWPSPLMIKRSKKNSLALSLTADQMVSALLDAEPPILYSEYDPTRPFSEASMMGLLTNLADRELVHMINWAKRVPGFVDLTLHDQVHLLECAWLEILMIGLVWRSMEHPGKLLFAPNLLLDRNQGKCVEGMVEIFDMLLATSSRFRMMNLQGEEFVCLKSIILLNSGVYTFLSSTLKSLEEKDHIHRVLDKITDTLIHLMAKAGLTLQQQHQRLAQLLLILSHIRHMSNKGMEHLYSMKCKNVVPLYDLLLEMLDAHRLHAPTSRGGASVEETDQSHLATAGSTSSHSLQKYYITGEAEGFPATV

System in the first assay: not listed separately
The assay is described as follows: CCTE_Shafer_MEA_dev_active_electrodes_number: CCTE's Neural Network Formation Assay for Number of Active Electrodes, Shafer Lab (AID 2284040; active = hit-call score of the fitted dose curve at least 0.9, where 1 is the maximum;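 for AC50: potency for loss of active electrodes versus DMSO so lower counts are hits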). A digest of the protocol:
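Rat cortical primary cultures, 1.5 x 10^5 cells/well, PEI-coated MEA, laminin drop. Continuous exposure DIV 0–12; full media/compound change DIV 5, 9. Readout: electrodes with mean firing ≥5 spikes/min; AUC across days; loss vs DMSO.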
`CC(C)c1ccc(C(=O)N=C(N)N)cc1S(C)(=O)=O`: the result was inactive.
The same measure, in the same setting: with `C=CCc1ccc(O)c(OC)c1` the entry was “inactive”.
Consider `O=c1[nH]cc(F)c(=O)[nH]1`, for which the AC50 is 2.59 µM (active).
For `CC(=O)Oc1ccccc1C(=O)O`, the call was inactive.
On the same count and under the same terms, with `C[Si]1(C)O[Si](C)(C)O[Si](C)(C)O[Si](C)(C)O1` the entry was “inactive”.
As for `CCCc1cc(=O)[nH]c(=S)[nH]1`, the AC50 was 22.9 µM (active) and the result was inactive.
Consider `FC(F)(F)C(F)(F)C(F)(F)C(F)(F)C(F)(F)C(F)(F)CCI`, for which the outcome was inactive.
On the same count and under the same terms, with `OC[C@@H](O)[C@@H](O)[C@H](O)[C@H](O)CO` the entry was “inactive”.
Same read-out and setting: for `Cc1cc(=O)[nH]c(=S)[nH]1` the value was “inactive”.

The target of a further assay is Estrogen receptor (Homo sapiens) (UniProt P03372). Description: CCTE_Deisenroth_AIME_384WELL_LUC_Shift: CCTE's 384-well Estrogen Receptor Transactivation Assay with AIME metabolic competence data shift (ERTA luciferase; difference in metabolism positive and negative), Deisenroth Lab (AID 2284041).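 Note: shift is response with S9 minus without S9 so positive means metabolism raised ER signal.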 In short, it runs like this:
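Test chemicals (0.002–200 uM, 10-point) were pre-incubated 2 h with alginate microspheres containing phenobarbital/beta-naphthoflavone-induced male Sprague Dawley rat liver S9 or water, then medium was transferred to VM7Luc4E2 cells for 24 h luciferase readout; shift = S9-positive minus S9-negative normalized response.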
On to `CCCCCCCC=O`, for which the AC50 is 15.6 µM (active).
Regarding `C=CCc1ccc(O)c(OC)c1`, the outcome was inactive.
On the same count and under the same terms, for `CC1=C(/C=C/C(C)=C/C=C/C(C)=C/CO)C(C)(C)CCC1` the value was “inactive”.
As for `Nc1ccc2c(c1)C(=O)c1ccccc1C2=O`, the AC50 is 3.51 µM (active).
As to `CNCc1cc(F)ccc1Oc1ccc(Cl)c(Cl)c1`, the outcome was inactive.
For the compound `Cc1ccc(C)c(C)c1`, the result was inactive.
Still for that read-out and setting: with `C[C@]12C=CC(=O)C=C1CC[C@@H]1[C@@H]2C(=O)C[C@@]2(C)[C@H]1CC[C@]2(O)C(=O)CO` the entry was “inactive”; with `CCCCOC(=O)CCCCCCCCC(=O)OCCCC`, “inactive”.
For `O=c1c(O)c(-c2ccc(O)c(O)c2)oc2cc(O)cc(O)c12`, the AC50 is 13.5 µM (active).
Turning to `O=c1[nH]cc(F)c(=O)[nH]1`, the outcome was inactive.
Still for that read-out and setting: with `CCNc1cccc(C)c1` the entry was “inactive”.
Same read-out and setting: for `Cc1cccc(C)c1O` the value was “inactive”; for `CC1(C)NC(=O)NC1=O`, “inactive”.
Same read-out and setting: with `CC(=O)Oc1ccccc1C(=O)O` the entry was “inactive”; with `CN1CCCC1=O`, “inactive”.
`Clc1cc(Cl)c(Cl)cc1Cl`: the outcome was inactive.
Same read-out and setting: for `C[Si]1(C)O[Si](C)(C)O[Si](C)(C)O[Si](C)(C)O1` the value was “inactive”.
Same read-out and setting: for `COc1ccc(C)cc1N` the value was “inactive”.
Still for that read-out and setting: with `CC1(C)CC(N=C=O)CC(C)(CN=C=O)C1` (stereo unspecified) the entry was “inactive”; with `CCCc1cc(=O)[nH]c(=S)[nH]1`, “inactive”; with `Cc1ccc(N(C)C)cc1`, “inactive”.
For `COc1cc(C=O)ccc1O`, the outcome was inactive.
On the same count and under the same terms, for `CCCCCC(=O)O` the value was “inactive”.
On the same count and under the same terms, for `COCCOCCOC` the value was “inactive”; for `CCCCCCCCCCCCCCCCCC(=O)O`, “inactive”.
The same measure, in the same setting: with `CNC(=O)[C@H]1O[C@@H](n2cnc3c(NCc4cc(Cl)ccc4OCc4cc(C)no4)ncnc32)[C@H](O)[C@@H]1N` the entry was “inactive”; with `Cc1ccc(C)c(O)c1C`, “inactive”.
With `Cc1ccc2ncccc2c1`, the outcome was inactive.
On the same count and under the same terms, with `CCCCCCC(=O)OCC` the entry was “inactive”; with `CCCCCCCCCCO`, “inactive”; with `Cc1cc(=O)[nH]c(=S)[nH]1`, “inactive”.
The same measure, in the same setting: with `Cc1cccc([N+](=O)[O-])c1C` the entry was “inactive”; with `NCCO`, “inactive”.
Take `Cc1ccc(C(C)C)c(O)c1`: the outcome was inactive.

System in the next assay: not listed separately
Description: CCTE_Shafer_MEA_dev_burst_rate: CCTE's Neural Network Formation Assay for Burst Rate, Shafer Lab (AID 2284042).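 For AC50: potency for loss of burst rate below DMSO control.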 A digest of the protocol: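 Exposure ran continuously over 12 days of network development in rat cortical cultures, with compound refreshed during full media changes on DIV 5 and 9. Single-electrode bursts per recording time, well-mean over active electrodes, trapezoidal AUC across days 5–12, fitted downward relative to DMSO.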
For `CC(C)c1ccc(C(=O)N=C(N)N)cc1S(C)(=O)=O`, the result was inactive.
On the same count and under the same terms, for `C=CCc1ccc(O)c(OC)c1` the value was “inactive”.
As to `O=c1[nH]cc(F)c(=O)[nH]1`, the AC50 was 1.58 µM (active).
`CC(=O)Oc1ccccc1C(=O)O`: the outcome was inactive.
For `C[Si]1(C)O[Si](C)(C)O[Si](C)(C)O[Si](C)(C)O1`, the call was inactive.
Still for that read-out and setting: with `CCCc1cc(=O)[nH]c(=S)[nH]1` the entry was “inactive”.
Still for that read-out and setting: for `FC(F)(F)C(F)(F)C(F)(F)C(F)(F)C(F)(F)C(F)(F)CCI` the value was “inactive”.
On the same count and under the same terms, with `OC[C@@H](O)[C@@H](O)[C@H](O)[C@H](O)CO` the entry was “inactive”.
`Cc1cc(=O)[nH]c(=S)[nH]1`: the outcome was inactive.

System in a further assay: not listed separately
The assay is described as follows: CCTE_Shafer_MEA_dev_bursting_electrodes_number: CCTE's Neural Network Formation Assay for Number of Bursting Electrodes, Shafer Lab (AID 2284043; active = hit-call score of the fitted dose curve at least 0.9, where 1 is the maximum;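 for AC50: potency is for loss of bursting electrodes relative to DMSO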). In short, it runs like this: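 Read-out is the per-well number of electrodes bursting at least once every 2 minutes, recorded on days 5, 7, 9 and 12 and collapsed by trapezoidal area under the curve. Cultures were primary rat cortical neurons on MEA plates, treated continuously from plating.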
Take `CC(C)c1ccc(C(=O)N=C(N)N)cc1S(C)(=O)=O`: the compound was classed as inactive.
Still for that read-out and setting: for `C=CCc1ccc(O)c(OC)c1` the value was “inactive”.
As for `O=c1[nH]cc(F)c(=O)[nH]1`, the AC50 was 1.39 µM (active).
Turning to `C[Si]1(C)O[Si](C)(C)O[Si](C)(C)O[Si](C)(C)O1`, the compound was called inactive.
For the compound `CCCc1cc(=O)[nH]c(=S)[nH]1`, the AC50 is 23.2 µM (active).
For the compound `FC(F)(F)C(F)(F)C(F)(F)C(F)(F)C(F)(F)C(F)(F)CCI`, the call was inactive.
For the compound `OC[C@@H](O)[C@@H](O)[C@H](O)[C@H](O)CO`, the compound was classed as inactive.
In the case of `Cc1cc(=O)[nH]c(=S)[nH]1`, the AC50 was 10 µM (active).

System in another assay: not listed separately
The assay is described as follows: CCTE_Shafer_MEA_dev_per_burst_interspike_interval: CCTE's Neural Network Formation Assay for Burst Interspike Interval, Shafer Lab (AID 2284044).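 For AC50: potency for a decrease of within-burst interspike interval below DMSO level.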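 Note: mean spike spacing inside bursts as AUC over recordings on days 5 7 9 12.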 In short, it runs like this:
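Spontaneous activity of maturing rat cortical networks is recorded on DIV 5, 7, 9 and 12 under chronic compound exposure beginning at plating. Endpoint: burst interspike interval well-mean, collapsed into trapezoidal AUC and fitted in the negative direction relative to DMSO.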
Take `CC(C)c1ccc(C(=O)N=C(N)N)cc1S(C)(=O)=O`: the compound was classed as inactive.
The same measure, in the same setting: with `C=CCc1ccc(O)c(OC)c1` the entry was “inactive”.
Same read-out and setting: with `O=c1[nH]cc(F)c(=O)[nH]1` the entry was “inactive”.
With `CC(=O)Oc1ccccc1C(=O)O`, the outcome was inactive.
`C[Si]1(C)O[Si](C)(C)O[Si](C)(C)O[Si](C)(C)O1`: the outcome was inactive.
As to `CCCc1cc(=O)[nH]c(=S)[nH]1`, the AC50 is 11.7 µM (active) and the compound was classed as inactive.
For the compound `FC(F)(F)C(F)(F)C(F)(F)C(F)(F)C(F)(F)C(F)(F)CCI`, the call was inactive.
Still for that read-out and setting: with `OC[C@@H](O)[C@@H](O)[C@H](O)[C@H](O)CO` the entry was “inactive”; with `Cc1cc(=O)[nH]c(=S)[nH]1`, “inactive”.

System in a further assay: not listed separately
The assay is described as follows: CCTE_Shafer_MEA_dev_burst_duration_mean: CCTE's Neural Network Formation Assay for Mean Burst Duration, Shafer Lab (AID 2284045).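 For AC50: curve fitted for loss meaning shorter burst duration than DMSO.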 In short, it runs like this: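 Read-out: average first-to-last-spike interval within single-electrode bursts, averaged over bursting electrodes per well, then summarised as area under the curve across days 5, 7, 9 and 12. Developing rat cortical networks were exposed from day 0.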
As to `CC(C)c1ccc(C(=O)N=C(N)N)cc1S(C)(=O)=O`, the call was inactive.
Same read-out and setting: with `C=CCc1ccc(O)c(OC)c1` the entry was “inactive”.
The same measure, in the same setting: for `O=c1[nH]cc(F)c(=O)[nH]1` the value was “inactive”.
`CC(=O)Oc1ccccc1C(=O)O`: the AC50 was 26.2 µM (active) and the compound was classed as inactive.
`C[Si]1(C)O[Si](C)(C)O[Si](C)(C)O[Si](C)(C)O1`: the result was inactive.
On the same count and under the same terms, for `CCCc1cc(=O)[nH]c(=S)[nH]1` the value was “inactive”.
Regarding `FC(F)(F)C(F)(F)C(F)(F)C(F)(F)C(F)(F)C(F)(F)CCI`, the result was inactive.
In the case of `OC[C@@H](O)[C@@H](O)[C@H](O)[C@H](O)CO`, the outcome was inactive.
`Cc1cc(=O)[nH]c(=S)[nH]1`: the compound was classed as inactive.

What is called AC50 is the midpoint of the concentration-response curve, whichever way the signal moves.

Source of the values: PubChem BioAssay (EPA / NIEHS).
